Screens deposited in PubChem by Broad Institute.
aSyn UTR act = Activators via SNCA 5'UTR binding, MLPCN | alpha-synuclein 5'UTR reporter, activators screen | activity score, % (tested at 7.5 µM), hits read low | hit rate 7.1% among 300,000; in the data active = activity score below about -60%
* hit, by the source's call. A selection follows.

SMILES	aSyn UTR act
COc1ccccc1/C=N/Nc1nccnc1Cl	-98*
Cn1nc(C(=O)Nc2nc3ccccc3[nH]2)c2ccccc2c1=O	-144*
CSc1nc2ccc(NC(=O)c3ccc(F)c(F)c3)cc2s1	-143*
COC(=O)c1ccc(C(=O)OC)c(NC(=O)Nc2ccc3c(c2)OCO3)c1	-124*
c1ccc(Nc2nc(-c3ccccn3)cs2)cc1	-145*
Cc1ccc(C(=O)Nc2cnc3sc(C)nn3c2=O)cc1	-100*
O=C(O)c1ccc(Nc2nc(-c3ccccc3)cs2)cc1	-114*
COc1ccc(C(=O)Nc2ccc3ccccc3n2)cc1OC	-139*
Clc1ccc(-c2cnc3ccccc3n2)cc1	-208*
Brc1ccc(-c2nc(-c3ccccc3)no2)o1	-141*
O=C(NCC1CCCO1)C(=O)c1c[nH]c2ccccc12 (configuration not stated)	-73*
COc1ccccc1C(=O)/C=C/c1ccc(N2CCCCC2)c([N+](=O)[O-])c1	-216*
O=C(NCCc1ccc(F)cc1)c1ccc2c(=O)n3c(nc2c1)CCC3	-71*
CCOC(=O)C1(CCOC)CCN(Cc2nc(C(C)C)cs2)CC1	-67*
C=CCN1C(=O)/C(=C/c2ccc(N(C)C)cc2)S/C1=N\c1nnc(CC)s1	-65*
O=C(Nc1ccc(Cl)c(Cl)c1)Nc1ccon1	-69*
O=C(c1cc(-c2ccco2)on1)N1CCCc2ccccc21	-69*
CCn1c(C)c(C)c2cc(C(=O)NC3CCCCCC3)ccc21	-87*
O=C(Nc1ccc(F)cc1)Oc1ccc[nH]c1=O	-82*
Cc1cc2sc3ccccc3c(=O)c2c(C)c1O	-96*
COc1ccccc1NC(=O)c1ccc2c(c1)OCO2	-125*
CSc1ccccc1OCc1cc(C(=O)N2CCSCC2)no1	-113*
O=C(Nc1ccccc1)N1CCc2ccccc21	-117*
COc1cc(-c2noc(C)c2/C=C/c2cccc([N+](=O)[O-])c2)cc(OC)c1OC	69
CCOC(=O)c1sc2nc(NC(=O)C(C)(C)C)sc2c1C	-135*
SMILES	aSyn UTR act
COc1ccc(/C=C2\SC(=O)N(CCNC(=O)Cc3coc4cc(OC)ccc34)C2=O)cc1	-70*
CCN(CC)CCNc1ccnc2cc(Cl)ccc12	-62*
O=C(C[n+]1ccc2ccccc2c1)c1ccc(NC(=O)c2ccccc2)cc1	-87*
COc1ccc(-c2ccc(SCC(=O)NCc3ccco3)nn2)cc1	-78*
CCOc1cccc(C(=O)NC(=S)Nc2ccc(N3CCN(CC)CC3)cc2)c1	-80*
Cc1c(Cl)ccc2sc(NC(=O)c3ccco3)nc12	-199*
Cc1cccc(NC(=O)c2ccc3c(c2)OCCO3)n1	-84*
c1ccc(-c2nnc(CN3CCCCC3)o2)cc1	-74*
O=C(Nc1ccc(OCc2ccccc2)cc1)c1cccs1	-158*
CCOC(=O)c1sc(N)c(C(=O)OCC)c1C	-65*
Cc1cccc2sc(NC(=O)c3ccc(Cl)s3)nc12	-199*
Cc1cc(NCc2ccccn2)n2ncc(-c3ccccc3)c2n1	-155*
CCN(CC)c1ccc(NC(=O)c2ccc3c(c2)OCO3)cc1	-133*
CN1CCN(c2ccc(NC(=O)COc3ccccc3)cc2Cl)CC1	-192*
C=CCSc1nnc(NC(=O)c2ccc(Cl)nc2)s1	-77*
CCOc1cc(C2NN=C(c3ccccc3)S2)ccc1OCc1ccccc1Cl (configuration not stated)	-132*
CCc1nnc(NC(=O)c2cccc(C(=O)Nc3nnc(CC)s3)n2)s1	66
CCCOc1ccc2cc(-c3ccccn3)c(=O)oc2c1	77
CCN1CCN(C(=S)c2ccc(-c3ccccc3)cc2)CC1	66
O=C(NN/C(=N/S(=O)(=O)c1ccc(Cl)cc1)c1ccccc1)c1cccc(Cl)c1	-124*
Nc1ccccc1C(=O)/C=C/c1ccc2c(c1)OCO2	-340*
COC(=O)c1c(-c2ccccc2)csc1NC(=O)c1c(-c2ccccc2)noc1C	65
COc1ccc(NC(=O)c2cc(-c3ccccc3)on2)cc1	-77*
COc1ccc(-n2nc3c(N4CCC(C(=O)NCc5cccc(C)c5)CC4)nnc(C)c3c2C)cc1	70
CNC(=S)Nc1ccc(Nc2ccccc2)cc1	-95*
SMILES	aSyn UTR act
NS(=O)(=O)c1cccc(NC(=O)CCSc2ccccc2Cl)c1	-120*
O=[N+]([O-])c1cccc(NN=Nc2ccccc2)c1	-129*
Cc1ccc(C(=O)OCC(=O)c2ccccc2)cc1	-85*
Cc1ccc(/C=C/C(=O)c2c(C)nc3ccccn23)cc1	-90*
Cc1ccc(C(=O)c2ccc(N3CCOCC3)c(F)c2)cc1	-109*
COc1ccc(-c2nnc(-c3ccc(N)cc3)o2)cc1	-113*
